Assay results: PubChem BioAssay (NCI)
Compounds without any hit were thinned out: in the full panel of roughly 79,000, 15% have a hit. Cut-off read from the data, not from the text of the source: active = growth inhibition above about 70%; inactive = the rest.

Experiments:
[1] = NCI Yeast Anticancer Drug Screen. Data for the rad50 strain (AID 155);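 note: 0% = growth of vehicle-only cultures of the same strain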; settings: S. cerevisiae rad50 strain growth inhibition; at 50.0 µM; active compounds read high
How it was run: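 Relative growth inhibition (compound vs vehicle) was measured in yeast with a defined repair-gene alteration.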

[2] = NCI Yeast Anticancer Drug Screen. Data for the mec2-1 strain (AID 157); settings: S. cerevisiae mec2-1 strain, at 50.0 µM, active compounds read high
How it was run: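 Readout is yeast growth inhibition, normalised to vehicle-treated controls, in the mec2-1 strain exposed to compound.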

[3] = NCI Yeast Anticancer Drug Screen. Data for the sgs1 mgt1 strain (AID 161);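 note: 0% = growth of cultures given vehicle only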; settings: S. cerevisiae sgs1 mgt1 strain, at 50.0 µM, active compounds read high
How it was run: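 Percent growth inhibition was derived by comparing compound-exposed mutant yeast with vehicle-exposed cultures. The strain carries alterations in DNA damage repair.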

[4] = NCI Yeast Anticancer Drug Screen. Data for the cln2 rad14 strain (AID 165);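 note: 0% = growth equal to vehicle treated cultures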; settings: S. cerevisiae cln2 rad14 strain, at 50.0 µM, active compounds read high
How it was run: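 Relative to vehicle controls, growth inhibition of compound-treated cln2 rad14 yeast was recorded.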

[5] = NCI Yeast Anticancer Drug Screen. Data for the bub3 strain (AID 167); settings: S. cerevisiae bub3 mutant strain, at 50.0 µM, active compounds read high
How it was run: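 Screening used yeast with an engineered genetic alteration affecting cell cycle control. Compound-exposed cultures were compared with vehicle cultures, and reduced growth was taken as inhibition.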

[6] = NCI Yeast Anticancer Drug Screen. Data for the mlh1 rad18 strain (AID 175); settings: S. cerevisiae mlh1 rad18 strain growth inhibition; at 50.0 µM; active compounds read high
How it was run: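 Test agents were incubated with a yeast strain of defined genotype (DNA damage repair defect). Inhibition of growth was derived by comparison with vehicle-exposed cultures.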

Measured: growth inhibition

COc1cc(C2[C@H]3C(=O)N(c4ccc(Cc5ccc(N6C(=O)[C@@H]7ON(c8ccccc8)C(c8cc(OC)c(OC)c(OC)c8)[C@@H]7C6=O)cc5)cc4)C(=O)[C@H]3ON2c2ccccc2)cc(OC)c1OC (stereo not given in full)
inactive: [1] -2.25% | [2] 5.2% | [3] 3.75% | [4] 27.5% | [5] 25.9% | [6] -6.3%

CCOC(=O)C(CCSC)(CCN(C)Cc1ccccc1)C(=O)OCC
inactive: [1] -23.1% | [2] -3.05% | [3] -6.9% | [4] -0.9% | [5] 8.85% | [6] -3.3%

NCCCn1cnc2c(N)ncnc21
inactive: [1] 8.95% | [2] -1.55% | [3] -4.55% | [4] -18.6% | [5] -16.4% | [6] 0.65%

COc1ccc(/C(C)=N/OC(=O)c2sc3ccccc3c2Cl)cc1CN1CCOCC1
inactive: [1] -17.9% | [2] -23.9% | [3] -25.4% | [4] -2.05% | [5] -28.9% | [6] -21.6%

C=CCOC(=O)C(C)(C)OC(C)=O
inactive: [1] 13.9% | [2] 5.9% | [3] 10.8% | [4] 3.15% | [5] 2% | [6] -1.85%

C=C1COC(/C=C(\C)CC/C=C(\C)CCl)C1 (stereo not given)
inactive: [1] -7.4% | [2] -20.2% | [3] -18.6% | [4] 28.1% | [5] -17.1% | [6] -1.7%

CC(=O)c1ccc(N2C(=O)C3c4[nH]c5ccccc5c4C4CCC(C(C)(C)C)CC4C3C2=O)cc1 (stereo not given)
inactive: [1] 42.8% | [2] -2.7% | [3] 0.5% | [4] 63% | [5] 16% | [6] 18.4%

CC(=O)NC(Cc1cc(I)c(OC(C)=O)c(I)c1)C(=O)O (stereo not given)
inactive: [1] -4.85% | [2] -16.8% | [3] 3.45% | [4] 6% | [5] 12.4% | [6] -0.6%

CCOC(=O)C1=C(N)n2c(s/c(=C/c3ccc(N(C)C)cc3)c2=O)=C(C(=O)OCC)C1c1ccc(N(C)C)cc1 (stereo not given)
inactive: [1] -7.3% | [2] -19.1% | [3] -9.1% | [4] -7.2% | [5] 3.4% | [6] -7.3%

O=C(/C(=C(/[O-])C(F)(F)F)[n+]1ccc2ccccc2c1)C(F)(F)F
inactive: [1] -16.4% | [2] -2.4% | [3] -5.3% | [4] -40.1% | [5] -28.6% | [6] -0.4%

Cc1[nH]c2ccc([N+](=O)[O-])cc2c1C
inactive: [1] 19.1% | [2] -5.15% | [3] 32.1% | [4] 26.4% | [5] 25.4% | [6] 38.4%

COc1ccc(/C(=N\N=C(N)N)C(c2ccc(OC)cc2)C2OC(=O)c3ccccc32)cc1 (stereo not given)
inactive: [1] -12.2% | [2] -4.85% | [3] -4.65% | [4] -64.8% | [5] 16% | [6] -18.7%

O=C(CCl)OC1CCCCC1C1CCCCC1 (stereo not given)
inactive: [1] 22.7% | [2] 12.8% | [3] 39.3% | [4] -1.5% | [5] 32% | [6] 39.6%

N#Cc1c(-c2ccccc2)cc(-c2cccs2)c(C#N)c1N
inactive: [1] 4.35% | [2] 4% | [3] 7.85% | [4] -35.3% | [5] 12.8% | [6] 21.1%

CCOC(=O)NC(CCl)NC(=O)OCC
inactive: [1] -11.7% | [2] -5.6% | [3] -2.05% | [4] -77% | [5] 6.4% | [6] -35.5%

CC(CCOS(C)(=O)=O)OS(C)(=O)=O (stereo not given)
inactive: [1] 8.25% | [2] -5.2% | [3] 1.25% | [4] -3.25% | [5] 8.95% | [6] -7.6%

CCN(CC)CCN1c2ccccc2Sc2ccc3ccccc3c21
inactive: [1] 37.5% | [2] 0.8% | [3] 2.7% | [4] 3.4% | [5] 38.5% | [6] 58.5%

COc1ccc(N=C(C)C2C(=O)c3ccccc3C2=O)cc1
inactive: [1] 44% | [2] -21.9% | [3] -10.2% | [4] 13.7% | [5] 16.6% | [6] -30.7%

CC(C)/C(Cl)=N\OC(NC(=O)P(=O)(c1ccccc1)c1ccccc1)(C(F)(F)F)C(F)(F)F
inactive: [1] 58.5% | [2] 52.2% | [3] 50.8% | [4] 65.5% | [5] 52.4% | [6] 60.9%

Cc1nc(Cc2n[nH]c(C)n2)n[nH]1
inactive: [1] 14.4% | [2] -6.65% | [3] 11.9% | [4] 15.2% | [5] 3.4% | [6] 14.3%
